Assay results published in PubChem BioAssay.

Legend:
[1] = test system: Botulinum neurotoxin type F light chain protease (Clostridium botulinum); experiment: Botulinum neurotoxin type F light chain protease inhibition, multiplex microsphere flow cytometry, validation set (AID 588459); conditions: multiplex microsphere protease substrate cleavage assay, at 10 µM, active compounds read high
[2] = molecular target: Botulinum neurotoxin type A (Clostridium botulinum) (UniProt P0DPI0); experiment: BoNT/A light chain protease inhibitors, biochemical, multiplex microsphere flow cytometry, validation set (AID 588460); conditions: at 10 µM, active compounds read high
Botulinum neurotoxin type A (Clostridium botulinum), sequence (P0DPI0 whole entry, looked up): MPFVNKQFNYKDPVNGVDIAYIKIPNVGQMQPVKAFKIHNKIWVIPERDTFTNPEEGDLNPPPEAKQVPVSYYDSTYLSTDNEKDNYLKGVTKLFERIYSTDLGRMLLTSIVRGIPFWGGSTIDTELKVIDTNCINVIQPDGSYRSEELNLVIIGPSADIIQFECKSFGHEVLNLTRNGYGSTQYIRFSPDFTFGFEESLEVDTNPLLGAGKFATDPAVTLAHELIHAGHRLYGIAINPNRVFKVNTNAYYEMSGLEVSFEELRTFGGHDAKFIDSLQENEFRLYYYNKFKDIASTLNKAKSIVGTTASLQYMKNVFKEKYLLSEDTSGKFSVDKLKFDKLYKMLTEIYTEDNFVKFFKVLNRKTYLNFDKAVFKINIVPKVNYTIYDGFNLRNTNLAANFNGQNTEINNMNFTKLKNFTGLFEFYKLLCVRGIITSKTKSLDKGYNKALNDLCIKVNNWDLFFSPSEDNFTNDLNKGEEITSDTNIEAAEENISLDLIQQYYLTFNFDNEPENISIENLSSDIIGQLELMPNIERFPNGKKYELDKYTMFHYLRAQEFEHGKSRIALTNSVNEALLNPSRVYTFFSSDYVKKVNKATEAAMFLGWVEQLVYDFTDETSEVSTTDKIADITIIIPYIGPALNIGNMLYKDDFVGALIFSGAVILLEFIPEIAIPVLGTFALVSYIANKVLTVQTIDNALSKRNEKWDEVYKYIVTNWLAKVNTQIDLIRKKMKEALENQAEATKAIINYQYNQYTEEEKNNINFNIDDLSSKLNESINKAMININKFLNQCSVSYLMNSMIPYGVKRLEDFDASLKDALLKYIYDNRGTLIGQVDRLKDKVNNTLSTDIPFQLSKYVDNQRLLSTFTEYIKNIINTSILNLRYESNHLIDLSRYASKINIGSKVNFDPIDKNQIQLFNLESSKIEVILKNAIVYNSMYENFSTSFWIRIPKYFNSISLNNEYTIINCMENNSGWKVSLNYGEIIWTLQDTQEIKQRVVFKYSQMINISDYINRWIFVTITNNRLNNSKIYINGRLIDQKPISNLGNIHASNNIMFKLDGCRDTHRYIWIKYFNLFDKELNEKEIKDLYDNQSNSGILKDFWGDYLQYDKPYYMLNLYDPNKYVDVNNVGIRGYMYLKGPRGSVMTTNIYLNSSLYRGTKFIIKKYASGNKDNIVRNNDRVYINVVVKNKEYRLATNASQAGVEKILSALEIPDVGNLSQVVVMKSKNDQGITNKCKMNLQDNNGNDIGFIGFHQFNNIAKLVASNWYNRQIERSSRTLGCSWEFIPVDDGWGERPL

[3] = molecular target: Lethal factor (Bacillus anthracis) (UniProt P15917); experiment: Lethal factor protease inhibitors, Bacillus anthracis, multiplex microsphere cleavage assay, validation set (AID 588461); conditions: flow cytometry, at 10 µM, active compounds read high
Lethal factor (Bacillus anthracis), sequence (P15917 whole entry, looked up): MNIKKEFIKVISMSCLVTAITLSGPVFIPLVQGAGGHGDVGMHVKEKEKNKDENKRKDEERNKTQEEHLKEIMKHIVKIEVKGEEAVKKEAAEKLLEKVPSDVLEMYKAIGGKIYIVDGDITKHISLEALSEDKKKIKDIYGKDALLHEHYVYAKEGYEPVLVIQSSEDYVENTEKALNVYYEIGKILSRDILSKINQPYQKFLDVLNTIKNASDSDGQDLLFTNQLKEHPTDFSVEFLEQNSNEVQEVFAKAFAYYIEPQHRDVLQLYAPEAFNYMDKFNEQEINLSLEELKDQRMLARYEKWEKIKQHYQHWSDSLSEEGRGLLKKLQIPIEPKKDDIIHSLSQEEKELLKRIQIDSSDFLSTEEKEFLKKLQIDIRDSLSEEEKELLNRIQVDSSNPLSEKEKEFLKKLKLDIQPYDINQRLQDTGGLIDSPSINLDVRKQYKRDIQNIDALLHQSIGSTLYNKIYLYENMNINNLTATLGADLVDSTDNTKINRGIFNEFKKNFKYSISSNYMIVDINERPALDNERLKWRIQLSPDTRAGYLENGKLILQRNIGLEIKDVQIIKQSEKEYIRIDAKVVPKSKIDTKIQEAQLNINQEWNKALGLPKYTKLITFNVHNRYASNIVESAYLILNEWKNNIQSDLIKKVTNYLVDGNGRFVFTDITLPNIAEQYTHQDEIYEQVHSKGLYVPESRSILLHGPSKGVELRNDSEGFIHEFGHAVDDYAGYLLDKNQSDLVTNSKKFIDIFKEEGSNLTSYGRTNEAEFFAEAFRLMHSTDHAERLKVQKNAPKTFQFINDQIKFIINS

Measured: inhibition

COc1ccc(CNC(=O)c2cc3c(=O)n4ccccc4nc3n(Cc3cccnc3)c2=N)cc1
inactive: [1] -1.2% | [2] 0.4% | [3] -1.9%

COc1ccc(CCN=CC2=C(O)CC(C)(C)CC2=O)cc1
inactive: [1] 1.2% | [2] -0.7% | [3] -4.5%

CN1CCC(=C2c3ccccc3C=Cc3ccccc32)CC1
inactive: [1] -1.3% | [2] -1.2% | [3] -8.4%

CC(COc1ccccc1)N(CCCl)Cc1ccccc1 (stereo not drawn)
inactive: [1] 0.1% | [2] -2.7% | [3] -5.9%

COc1ccc(CCNC(=O)CC(c2ccccc2)c2cccc(C)c2O)cc1OC (stereo not drawn)
inactive: [1] -0.9% | [2] -0.9% | [3] 0.1%

Cc1oc2c(CN3CCCC3)c(O)ccc2c(=O)c1-c1ccc(Cl)cc1
inactive: [1] -1.2% | [2] -0.3% | [3] -0.5%

O=C(/C=C/c1ccccc1)/C=C/c1ccccc1
inactive: [1] 0.8% | [2] 0.3% | [3] 1.5%

CC(C)(C)c1ccc(/C=C/C(=O)N2CCCCC2)cc1
inactive: [1] -0.4% | [2] -1.5% | [3] 4.7%

COc1cc(NC(=S)NC(=O)c2cccs2)ccc1NC(=O)C(C)C
inactive: [1] -2.2% | [2] 0.1% | [3] -4%

Oc1[nH]c2ccccc2c1C1=NCCCC1
inactive: [1] 3.8% | [2] -0.1% | [3] -8.7%

CC(COc1ccccc1)NC(C)C(O)c1ccc(O)cc1 (stereo not drawn)
inactive: [1] -1.7% | [2] 0.2% | [3] 0.2%
